AC50 and outcome data for 6 molecules are collected here from PubChem BioAssay (EPA / NIEHS).

As usually defined, the AC50 is the midpoint of the concentration-response curve, whichever way the signal moves.

Records with an inconclusive call do not appear. Calls of active or inactive are those of the source. How the source made its calls, unless noted: active means hit-call score of the fitted dose curve at least 0.9, where 1 is the maximum; inactive means score below 0.9.

A short description of test [1]: ATG_PXRE_CIS: Attagene CIS-FACTORIAL HepG2 Assay for human Pregnane X Receptor Element (PXRE) (AID 2282957). The settings on record: HepG2 Attagene CIS-FACTORIAL PXRE reporter, mRNA; actives raise or lower the signal. Put shortly: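 HepG2 cells transiently transfected with cis-regulated multiple reporter transcription units; endogenous factor activity measured as reporter mRNA 24 h after dosing. RT-PCR, fluorescent primer extension, HpaI digestion, capillary electrophoresis; bidirectional fit versus DMSO baseline.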

Test [2] is described as follows: ATG_PPRE_CIS: Attagene CIS-FACTORIAL HepG2 Assay for human Peroxisome Proliferator-activated Response Element (PPRE) (AID 2282958). The settings on record: HepG2 PPRE cis-element reporter, Attagene transcription factor profiling; actives raise or lower the signal. Put shortly: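 Measured endpoint: PPRE-controlled reporter mRNA, detected by RT-PCR and capillary electrophoresis fluorescence, from transiently transfected HepG2 cells 24 h after dosing. Curves fitted in both directions using DMSO baseline.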

Test [3] in a line: ATG_RORE_CIS: Attagene CIS-FACTORIAL HepG2 Assay for human RAR-related Orphan Receptor Element (RORE) (AID 2282959). The settings on record: HepG2 Attagene cis-factorial RORE reporter, mRNA; actives raise or lower the signal. Put shortly:
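Transiently transfected HepG2 reporter cells were treated 24 h. Reporter transcripts were detected by RT-PCR and capillary electrophoresis, with bidirectional fitting against DMSO.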

A short description of test [4]: ATG_Sox_CIS: Attagene CIS-FACTORIAL HepG2 Assay for human SRY-box transcription factor (SOX) (AID 2282960). The settings on record: HepG2 Attagene cis-factorial SOX reporter, mRNA; actives raise or lower the signal. Put shortly:
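Gain- or loss-of-signal endpoint, fitted bidirectionally with DMSO as negative control. Based on reporter mRNA from transfected HepG2 cells harvested 24 h post-treatment and quantified via RT-PCR and capillary electrophoresis.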

In test [5] the target is Transcription factor Sp1 (Homo sapiens) (UniProt P08047). As to the kind of experiment: ATG_Sp1_CIS: Attagene CIS-FACTORIAL HepG2 Assay for human Specificity Protein 1 (Sp1) (AID 2282961). The settings on record: HepG2 Sp1 cis-reporter transcription, actives raise or lower the signal. Put shortly: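 Endpoint reflects endogenous Sp1 transcriptional activity, not an exogenous fusion protein: HepG2 cells with transfected cis-regulated reporters, 24 h dosing, RT-PCR/capillary electrophoresis mRNA read-out, DMSO-normalised bidirectional fit.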

Test [6] in a line: ATG_SREBP_CIS: Attagene CIS-FACTORIAL HepG2 Assay for human Sterol Regulatory Element Binding (SREBP) (AID 2282962). The settings on record: HepG2 Attagene cis-factorial SREBP reporter, mRNA; actives raise or lower the signal. Put shortly:
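HepG2 cells transiently transfected with multiplexed cis-promoter reporter units sensing endogenous transcription factors; reporter mRNA measured 24 h after dosing by RT-PCR, 6-FAM labeling, HpaI digestion and capillary electrophoresis. Bidirectional fit versus DMSO.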

Test [7] has as its target Signal transducer and activator of transcription 3 (Homo sapiens) (UniProt P40763). As to the kind of experiment: ATG_STAT3_CIS: Attagene CIS-FACTORIAL HepG2 Assay for human Signal Transducer and Activator of Transcription 3 (STAT3) (AID 2282963). The settings on record: HepG2, Attagene cis-factorial STAT3 reporter transcription; actives raise or lower the signal. Put shortly: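 Transcript-level reporter assay. HepG2 transient MRTU transfection, 24 h exposure, fluorescence detection after RT-PCR and CE; DMSO baseline.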

Test [8] is described as follows: ATG_TCF_b_cat_CIS: Attagene CIS-FACTORIAL HepG2 Assay for human T-Cell-Factor with beta-catenin (TCF/b-cat) (AID 2282965). The settings on record: HepG2 TCF/beta-catenin cis-reporter transcription, actives raise or lower the signal. Put shortly:
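In this cis-format system, transfected HepG2 cells report endogenous transcription factor activity. Readout after 24 h exposure is reporter transcript abundance from RT-PCR and capillary electrophoresis, analysed for gain or loss of signal versus DMSO.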

Test [9] in a line: ATG_TAL_CIS: Attagene CIS-FACTORIAL HepG2 Assay for human TAL Basal Promoter (AID 2282966).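 Further: background control endpoint measuring basal TAL promoter reporter mRNA not a specific factor.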 The settings on record: HepG2 Attagene cis-factorial TAL promoter reporter; actives raise or lower the signal. Put shortly: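 HepG2 cells were transiently transfected with promoter-driven multiplexed reporter units and dosed for 24 h. Reporter mRNA was measured by RT-PCR with capillary electrophoresis fluorescence; bidirectional fits used DMSO as baseline, serving as a background control.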

The target in test [10] is Estrogen receptor (Homo sapiens) (UniProt P03372). Description: ATG_ERa_TRANS: Attagene TRANS-FACTORIAL HepG2 Assay for human Estrogen Receptor alpha (ERa) (AID 2282970; active means hit-call score of the fitted dose curve at least 0.9, where 1 is the maximum). The settings on record: HepG2 Attagene TRANS ERa GAL4 reporter, mRNA. Put shortly:
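HepG2 cells transiently transfected with multiplexed GAL4-UAS reporter units; ERa activity read via exogenous chimeric NR-Gal4 protein. After 24 hour compound exposure, reporter mRNA measured by RT-PCR with 6-FAM labelling and capillary electrophoresis; gain-of-signal fitted relative to DMSO.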

In test [11] the target is X-box-binding protein 1 (Homo sapiens) (UniProt P17861). As to the kind of experiment: ATG_Xbp1_CIS: Attagene CIS-FACTORIAL HepG2 Assay for human X-box Binding Protein 1 (XBP1) (AID 2282972). The settings on record: HepG2 XBP1 cis-element reporter, Attagene multiplex; actives raise or lower the signal. Put shortly:
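HepG2 cells transiently transfected with multiple cis-element reporter units report endogenous TF activity; 24 h exposure, then reporter mRNA measured by RT-PCR, 6-FAM labelling, HpaI digestion and capillary electrophoresis. Bidirectional fitting versus DMSO.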

The nature of test [12]: ATG_TA_CIS: Attagene CIS-FACTORIAL HepG2 Assay for human TA Basal Promoter (AID 2282964). The settings on record: HepG2 Attagene CIS-factorial TA basal promoter reporter; actives raise or lower the signal. Put shortly: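 Steps: transfect HepG2 with MRTUs; dose 24 h; isolate RNA, DNase-treat, reverse-transcribe; PCR and FAM-label reporter cDNA; digest with HpaI 2h at 37 C; run capillary electrophoresis. Activity fitted both directions against DMSO.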

The nature of test [13]: ATG_TGFb_CIS: Attagene CIS-FACTORIAL HepG2 Assay for human Transforming Growth Factor (TGF) (AID 2282967). The settings on record: HepG2 Attagene CIS TGFb reporter, mRNA transcription; actives raise or lower the signal. Put shortly:
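Cells were dosed for 24 hours, after which total RNA was reverse-transcribed and reporter sequences amplified, labeled and sized by capillary electrophoresis. Activity was fitted in both directions against DMSO.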

Test [14] can be described thus: ATG_VDRE_CIS: Attagene CIS-FACTORIAL HepG2 Assay for human Vitamin D Receptor Element (VDRE) (AID 2282968). The settings on record: HepG2 VDRE cis-reporter transcription, actives raise or lower the signal. Put shortly:
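RT-PCR/CE readout of reporter mRNA; HepG2, transient transfection, 24 h dosing; DMSO baseline; bidirectional analysis.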

For test [15], the target named is Nuclear receptor subfamily 1 group I member 3 (Homo sapiens) (UniProt Q14994). Description: ATG_CAR_TRANS: Attagene TRANS-FACTORIAL HepG2 Assay for human Constitutive Androstane Receptor (CAR) (AID 2282969; active means hit-call score of the fitted dose curve at least 0.9, where 1 is the maximum;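 further: activators raise reporter mRNA above DMSO so AC50 marks induction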). The settings on record: HepG2 Attagene TRANS-FACTORIAL CAR reporter. Put shortly: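 HepG2 cells transiently transfected with multiplexed GAL4-UAS reporter units expressing chimeric NR-Gal4 proteins; compound exposure 24 h. Reporter mRNA measured by RT-PCR, 6-FAM labelling, HpaI digestion and capillary electrophoresis; gain-of-signal fitted against DMSO baseline.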

Test [16] deals with Steroid hormone receptor ERR1 (Homo sapiens) (UniProt P11474). As to the kind of experiment: ATG_ERRa_TRANS: Attagene TRANS-FACTORIAL HepG2 Assay for human Estrogen-Related Receptor alpha (ERRa) (AID 2282971; active means hit-call score of the fitted dose curve at least 0.9, where 1 is the maximum). The settings on record: HepG2 Attagene TRANS reporter, ERRa transactivation. Put shortly: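 HepG2 cells transiently transfected with multiplexed GAL4-UAS reporter units reading chimeric ERRa-Gal4 activity; 24 h compound exposure. Reporter mRNA measured by RT-PCR, 6-FAM labelling, HpaI digest and capillary electrophoresis; gain of signal fitted versus DMSO baseline.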

Test [17] concerns the target Estrogen-related receptor gamma (Homo sapiens) (UniProt P62508). Description: ATG_ERRg_TRANS: Attagene TRANS-FACTORIAL HepG2 Assay for human Estrogen-Related Receptor gamma (ERRg) (AID 2282977; active means hit-call score of the fitted dose curve at least 0.9, where 1 is the maximum;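 further: hits increase reporter signal over DMSO so potencies reflect activators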). The settings on record: HepG2 Attagene TRANS reporter, ERRg transactivation. Put shortly: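 HepG2 cells transiently transfected with multiplexed GAL4-UAS reporter units driven by chimeric NR-Gal4 proteins; 24 h exposure. Reporter mRNA quantified by RT-PCR, fluorescent labelling, HpaI digestion and capillary electrophoresis; gain of signal vs DMSO.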

Test [18] is described as follows: ATG_M_19_TRANS: Attagene TRANS-FACTORIAL HepG2 Assay for M19 Transcription Factor (Internal Marker) (AID 2282974; active means hit-call score of the fitted dose curve at least 0.9, where 1 is the maximum). The settings on record: HepG2 Attagene TRANS-FACTORIAL M19 internal marker reporter. Put shortly: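 Using RT-PCR and capillary electrophoresis, reporter mRNA from transiently transfected human HepG2 cells was quantified following 24 h exposure; activity was fitted in the positive direction against DMSO.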

The nature of test [19]: ATG_GAL4_TRANS: Attagene TRANS-FACTORIAL HepG2 Assay for GAL4 (Internal Marker) (AID 2282976; active means hit-call score of the fitted dose curve at least 0.9, where 1 is the maximum). The settings on record: HepG2 Attagene TRANS GAL4 internal marker reporter. Put shortly:
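HepG2 cells transiently transfected with multiplexed GAL4-UAS reporter constructs were dosed for 24 h. Reporter mRNA was measured by RT-PCR, 6-FAM primer extension, HpaI digestion and capillary electrophoresis, and gain of signal was fitted relative to DMSO.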

Sequence of Signal transducer and activator of transcription 3 (Homo sapiens) (P40763 whole entry, looked up): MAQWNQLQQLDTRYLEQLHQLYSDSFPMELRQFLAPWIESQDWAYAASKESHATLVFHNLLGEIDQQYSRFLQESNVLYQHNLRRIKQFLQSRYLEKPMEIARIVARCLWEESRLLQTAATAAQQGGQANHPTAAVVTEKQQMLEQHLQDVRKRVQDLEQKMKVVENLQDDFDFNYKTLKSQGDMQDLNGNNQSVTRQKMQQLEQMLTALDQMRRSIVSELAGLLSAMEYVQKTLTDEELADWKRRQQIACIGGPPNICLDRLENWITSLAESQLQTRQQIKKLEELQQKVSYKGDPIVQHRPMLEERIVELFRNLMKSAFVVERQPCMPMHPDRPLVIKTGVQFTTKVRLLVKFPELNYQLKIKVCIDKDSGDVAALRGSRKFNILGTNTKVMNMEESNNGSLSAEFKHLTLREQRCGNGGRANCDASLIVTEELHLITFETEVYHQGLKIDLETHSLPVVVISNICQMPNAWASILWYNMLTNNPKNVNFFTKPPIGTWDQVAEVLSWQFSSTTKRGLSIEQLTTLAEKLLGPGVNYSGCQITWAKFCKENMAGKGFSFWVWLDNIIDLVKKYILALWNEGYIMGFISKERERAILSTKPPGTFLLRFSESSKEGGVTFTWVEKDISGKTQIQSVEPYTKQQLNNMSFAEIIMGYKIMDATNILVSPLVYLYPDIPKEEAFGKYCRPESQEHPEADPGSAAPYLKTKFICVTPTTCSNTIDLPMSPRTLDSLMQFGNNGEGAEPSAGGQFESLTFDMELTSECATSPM
Sequence of X-box-binding protein 1 (Homo sapiens) (P17861 whole entry, looked up): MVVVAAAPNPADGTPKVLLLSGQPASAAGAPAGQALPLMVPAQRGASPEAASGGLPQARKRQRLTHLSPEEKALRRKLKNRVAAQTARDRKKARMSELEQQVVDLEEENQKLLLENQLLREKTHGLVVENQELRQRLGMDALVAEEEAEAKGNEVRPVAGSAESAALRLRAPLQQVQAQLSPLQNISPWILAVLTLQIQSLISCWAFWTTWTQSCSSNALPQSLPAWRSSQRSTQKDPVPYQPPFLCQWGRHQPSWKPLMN
Sequence of Steroid hormone receptor ERR1 (Homo sapiens) (P11474 whole entry, looked up, the tested form may be a part): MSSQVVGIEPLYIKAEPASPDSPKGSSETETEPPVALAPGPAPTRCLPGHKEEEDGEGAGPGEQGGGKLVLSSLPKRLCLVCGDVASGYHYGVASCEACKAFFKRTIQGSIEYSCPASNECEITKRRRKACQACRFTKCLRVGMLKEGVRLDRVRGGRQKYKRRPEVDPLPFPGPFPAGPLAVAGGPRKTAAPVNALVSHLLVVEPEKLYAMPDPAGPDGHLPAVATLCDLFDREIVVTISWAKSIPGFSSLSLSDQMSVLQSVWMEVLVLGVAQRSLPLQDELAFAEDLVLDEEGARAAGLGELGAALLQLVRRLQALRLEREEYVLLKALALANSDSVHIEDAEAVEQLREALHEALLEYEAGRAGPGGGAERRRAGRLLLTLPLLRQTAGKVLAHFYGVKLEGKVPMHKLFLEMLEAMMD
Sequence of Transcription factor Sp1 (Homo sapiens) (P08047 whole entry, looked up, the tested form may be a part): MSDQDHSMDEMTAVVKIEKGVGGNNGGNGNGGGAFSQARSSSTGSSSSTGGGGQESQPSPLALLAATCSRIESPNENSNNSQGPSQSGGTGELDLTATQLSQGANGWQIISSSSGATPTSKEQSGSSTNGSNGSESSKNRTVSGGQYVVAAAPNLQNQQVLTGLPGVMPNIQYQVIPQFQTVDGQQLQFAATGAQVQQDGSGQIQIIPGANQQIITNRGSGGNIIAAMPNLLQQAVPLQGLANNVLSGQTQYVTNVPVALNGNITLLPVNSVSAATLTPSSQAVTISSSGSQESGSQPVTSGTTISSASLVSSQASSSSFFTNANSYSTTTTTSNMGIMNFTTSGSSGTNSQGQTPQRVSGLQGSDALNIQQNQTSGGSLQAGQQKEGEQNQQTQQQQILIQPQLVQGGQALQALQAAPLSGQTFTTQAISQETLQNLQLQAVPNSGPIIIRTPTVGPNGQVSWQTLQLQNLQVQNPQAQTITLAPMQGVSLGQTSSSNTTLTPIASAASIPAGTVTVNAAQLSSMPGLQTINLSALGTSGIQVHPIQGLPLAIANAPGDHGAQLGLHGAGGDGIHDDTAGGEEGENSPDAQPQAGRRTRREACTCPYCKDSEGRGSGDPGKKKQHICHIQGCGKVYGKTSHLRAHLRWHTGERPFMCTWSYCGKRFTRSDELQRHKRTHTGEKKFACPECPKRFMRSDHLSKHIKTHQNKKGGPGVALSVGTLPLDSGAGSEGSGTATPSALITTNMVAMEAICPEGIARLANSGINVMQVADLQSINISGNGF
Sequence of Estrogen receptor (Homo sapiens) (P03372 whole entry, looked up, the tested form may be a part): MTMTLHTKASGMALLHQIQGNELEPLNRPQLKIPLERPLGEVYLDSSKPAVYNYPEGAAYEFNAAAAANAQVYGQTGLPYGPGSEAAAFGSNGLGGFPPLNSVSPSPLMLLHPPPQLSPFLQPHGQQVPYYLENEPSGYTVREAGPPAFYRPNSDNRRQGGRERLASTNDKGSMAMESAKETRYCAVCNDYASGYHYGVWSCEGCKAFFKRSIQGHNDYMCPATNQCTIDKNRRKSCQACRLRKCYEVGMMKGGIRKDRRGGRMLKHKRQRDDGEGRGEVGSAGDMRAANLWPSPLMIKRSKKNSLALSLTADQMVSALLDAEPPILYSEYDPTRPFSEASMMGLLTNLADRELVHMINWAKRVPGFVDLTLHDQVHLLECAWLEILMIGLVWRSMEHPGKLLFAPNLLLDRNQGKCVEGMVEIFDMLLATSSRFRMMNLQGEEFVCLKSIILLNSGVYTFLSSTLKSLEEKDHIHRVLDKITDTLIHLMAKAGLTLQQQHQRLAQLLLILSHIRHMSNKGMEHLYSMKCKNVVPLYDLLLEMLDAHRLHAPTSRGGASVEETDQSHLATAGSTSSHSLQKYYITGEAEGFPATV
Sequence of Estrogen-related receptor gamma (Homo sapiens) (P62508 whole entry, looked up, the tested form may be a part): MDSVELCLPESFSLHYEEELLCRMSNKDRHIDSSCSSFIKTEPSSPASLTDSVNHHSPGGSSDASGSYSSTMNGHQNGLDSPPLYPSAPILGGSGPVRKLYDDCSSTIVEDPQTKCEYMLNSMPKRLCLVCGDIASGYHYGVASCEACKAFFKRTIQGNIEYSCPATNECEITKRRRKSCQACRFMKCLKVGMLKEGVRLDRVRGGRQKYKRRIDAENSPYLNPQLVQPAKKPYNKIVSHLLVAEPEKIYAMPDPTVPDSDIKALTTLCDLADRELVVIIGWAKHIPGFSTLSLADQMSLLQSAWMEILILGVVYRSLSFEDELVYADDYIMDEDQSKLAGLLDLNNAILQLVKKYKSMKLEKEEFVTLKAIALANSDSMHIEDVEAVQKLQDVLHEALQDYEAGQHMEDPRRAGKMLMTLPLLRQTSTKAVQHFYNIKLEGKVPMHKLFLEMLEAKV
Sequence of Nuclear receptor subfamily 1 group I member 3 (Homo sapiens) (Q14994 whole entry, looked up, the tested form may be a part): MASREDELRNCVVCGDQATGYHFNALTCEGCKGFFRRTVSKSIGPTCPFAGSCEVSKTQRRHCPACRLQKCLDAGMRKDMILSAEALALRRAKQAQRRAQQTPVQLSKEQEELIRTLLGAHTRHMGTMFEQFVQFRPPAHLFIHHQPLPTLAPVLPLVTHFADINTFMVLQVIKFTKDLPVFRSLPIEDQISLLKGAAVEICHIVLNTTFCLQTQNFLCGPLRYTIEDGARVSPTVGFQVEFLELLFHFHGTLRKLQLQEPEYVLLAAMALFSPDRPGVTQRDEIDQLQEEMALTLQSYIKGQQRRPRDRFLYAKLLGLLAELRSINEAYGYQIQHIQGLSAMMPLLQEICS

For `CC(=O)OC(C)C`, the AC50 in [1] is 100 µM (active). Also, the molecule was called inactive in test [2], in test [3], in [4], in [5], in [6] and in test [7]. The call in test [8], in test [9], in test [10] and in test [11] was inactive.
Turning to `[Cl][In]([Cl])[Cl]`, the result in [1], in test [3], in test [4], in test [5], in test [6] and in [7] was inactive. In addition, the call in test [12], in test [8], in [9], in test [13], in [14] and in [15] was inactive. Moreover, the call in test [10], in test [16], in [11] and in test [17] was inactive.
As to `CCOC(=O)CC(C(C)=O)C(C)=O`, the molecule was called inactive in test [1], in test [2], in [3], in test [4], in test [5] and in test [6]. The molecule was classed as inactive in [7], in test [12], in test [8], in test [9], in test [14] and in test [10]. The molecule was classed as inactive in test [11] and in test [18].
As to `Cc1cccc(C(=O)O)c1`, the call in test [1], in [2], in [3], in test [4], in test [5] and in test [6] was inactive. The result in test [7], in test [12], in test [9], in test [13], in test [14] and in test [10] was inactive. Moreover, the result in test [16], in test [11] and in [19] was inactive.
Turning to `CCCOC(=O)CCCCC(=O)OCCC`, in test [1], the AC50 was 65.4 µM (active). Besides, the outcome in test [2], in [3], in test [4], in test [6], in test [7] and in [8] was inactive. In addition, the result in test [9], in test [16], in test [11], in test [18], in test [19] and in [17] was inactive.
Regarding `CC(C)CCCC(C)CC=O` (configuration not stated), the AC50 in test [1] is 65.1 µM (active). Moreover, the result in test [2], in test [3], in test [4], in test [5], in test [6] and in [7] was inactive. For the same molecule, the result in test [12], in [9], in test [13], in [10], in test [11] and in [18] was inactive.
